# Laboratory results as given in publication PMC7819943, “Rice protein-binding microarrays: a tool to detect cis-acting elements near promoter regions in rice”.
# In all, about 68,000 sequences were measured (“fluorescence intensity (a.u.)”: median about 9,100, highest 2% from about 16,000 on). The entries come from a sample that favours the highest values as a whole.
# Target: OsWRKY34 (Oryza sativa, UniProt Q0JBA9 1-250)
# Assay: protein-binding microarray (RPBM); PBS, 2% BSA, 51.3 ng/ul salmon testes DNA, 50 uM zinc acetate, 200 nM TF, 25 C, 1 h; high values mean tight binding
# Settings: protein: recombinant; tags: N-terminal polyhistidine and DsRed monomer fusion (pET32a); label: CyDye5-dUTP incorporated in the synthesized complementary strand; 3' TTTTT single-stranded linker to array surface; dsDNA, one strand shown
# Summary of the method: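 Ni–NTA purification followed expression in E. coli BL21-CodonPlus of transcription factors fused N-terminally to a polyhistidine tag and DsRed. At 200 nM in PBS with 2% BSA, salmon testes DNA and 50 µM zinc acetate, the protein was incubated for 1 h at 25 °C with a custom Agilent array that had been primer-extended with Cy5-dUTP and blocked with 2% BSA. After washing, the array was read on an Axon 4000B scanner. The binding signal is per-feature fluorescence intensity in arbitrary units.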
# Sequence of OsWRKY34 (Q0JBA9 entry or part of it): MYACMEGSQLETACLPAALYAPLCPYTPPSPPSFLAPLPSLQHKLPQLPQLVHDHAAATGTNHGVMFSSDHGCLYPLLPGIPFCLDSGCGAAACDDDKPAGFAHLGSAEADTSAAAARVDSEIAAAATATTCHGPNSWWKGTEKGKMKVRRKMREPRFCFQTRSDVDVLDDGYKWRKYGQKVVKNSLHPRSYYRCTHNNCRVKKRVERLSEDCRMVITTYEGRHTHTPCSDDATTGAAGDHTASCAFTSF
row,Sequence,binding signal
1,TAATTCATGGTTGGTTTTTAATTATATTTCCCTCCTTAAACGGAGTCACCTAGTGCAG,9580 fluorescence intensity (a.u.)
2,TTCTTTTTTTGGCTTCCTTTTTTTTGTGTGTATATATGTACGGAGTCACCTAGTGCAG,13700 fluorescence intensity (a.u.)
3,TTGTTACTACATTTCCTGTACTATTTTACTGTCTGATTTACGGAGTCACCTAGTGCAG,8460 fluorescence intensity (a.u.)
4,CCGTTTCGAAATGTTTACACCGTTGACTTTTTAGCACATGCGGAGTCACCTAGTGCAG,30100 fluorescence intensity (a.u.)
5,AACGTACCACTCCCGTGGGCCGGACCAACACTCCTTCCCACGGAGTCACCTAGTGCAG,9510 fluorescence intensity (a.u.)
6,CGAAATGTTTGACGTCGTTGACTTTTTAGCACATGTTTAACGGAGTCACCTAGTGCAG,22800 fluorescence intensity (a.u.)
7,TGTTTGACTTTTTTCTTGGTTAAAATTCTTTAAATTTGATCGGAGTCACCTAGTGCAG,18900 fluorescence intensity (a.u.)
8,TTTTTGTTTCTATTGGAGGTTGTCATGTTTATCTACCTTTCGGAGTCACCTAGTGCAG,9650 fluorescence intensity (a.u.)
9,AAACCTCCACCACCACCGCCACCACCGCCGCGCAAAACCCCGGAGTCACCTAGTGCAG,8700 fluorescence intensity (a.u.)
10,ATATCTCACTTTGACTGCTTGTTGTTATCGTTCTTTTATACGGAGTCACCTAGTGCAG,12000 fluorescence intensity (a.u.)
11,TCTCTCTCTCGTCGTCTCGCGTCTCTTCTCTCAACCGCGACGGAGTCACCTAGTGCAG,13800 fluorescence intensity (a.u.)
12,GTCCGCATCCAATTCCCGGGCCATTCGAAATCCCCAACACCGGAGTCACCTAGTGCAG,10200 fluorescence intensity (a.u.)
13,ACCTTTTATGGTGGGGTAGGAGTAGGTGACGGTGGAGATTCGGAGTCACCTAGTGCAG,19000 fluorescence intensity (a.u.)
14,GGCGGCGGCGGGGTGGCCTTGGCCGGGTGCCTTGGTGGATCGGAGTCACCTAGTGCAG,10300 fluorescence intensity (a.u.)
15,TTTTTTTCGGTCTCAATATTTTTTTTTCTCACGTCTTTCGCGGAGTCACCTAGTGCAG,10800 fluorescence intensity (a.u.)
16,ATCCCAAAATAATGTGTTCGGGTGGGCGGGCGGGAAATATCGGAGTCACCTAGTGCAG,23000 fluorescence intensity (a.u.)
17,TTTCTTCATTTCATGATTGTATATTCTGGTGTTTTTGTGGCGGAGTCACCTAGTGCAG,9250 fluorescence intensity (a.u.)
18,CCTGGTTGGTTTGGCTCGCACGTGGCGCGTCGTCCTACGCCGGAGTCACCTAGTGCAG,9870 fluorescence intensity (a.u.)
19,TGGGAGGGTTTCTGATCATCAGCTGTCCTCTTTACCGGCACGGAGTCACCTAGTGCAG,11300 fluorescence intensity (a.u.)
20,TCATCTCACGCTGTTGACTTTCTCTTTTTTTTTCGGGGAGCGGAGTCACCTAGTGCAG,18000 fluorescence intensity (a.u.)
21,GCGGATTTCCTTTCTAAACGTGCCAACGATGTGTTCTTGTCGGAGTCACCTAGTGCAG,8250 fluorescence intensity (a.u.)
22,GTGGGTTCTTTGTGGGGTCTCTTATAGTTTTCACTGCCAGCGGAGTCACCTAGTGCAG,20500 fluorescence intensity (a.u.)
23,TTAATTATTTCTTGGTATTTGGGTTAAGGGTGGTTGTGCCCGGAGTCACCTAGTGCAG,12600 fluorescence intensity (a.u.)
24,TTGTTTCTGTTCATTTTTCTCTATAGTACTTGCTAGGTGACGGAGTCACCTAGTGCAG,11500 fluorescence intensity (a.u.)

row,Sequence,binding signal
1,ACCACTCCACGCGCCTATATCACCACACGTCACGCTTCCACGGAGTCACCTAGTGCAG,16700 fluorescence intensity (a.u.)
2,GTCTTCCCCTAGCGCCGCCGCCTCCACCTCCGCCGCCGTCCGGAGTCACCTAGTGCAG,8700 fluorescence intensity (a.u.)
3,GAGGAGGGGAGAAACGGGAGGTTGGTGGTGGTGGTGGAGGCGGAGTCACCTAGTGCAG,15200 fluorescence intensity (a.u.)
4,GCTTAATTACATGGGAGAGGCTTTGTTTCTTGTTTATTTTCGGAGTCACCTAGTGCAG,8760 fluorescence intensity (a.u.)
5,TCTACGCCGCCGGCGGCGGCGGCGGCGGCAACTGCGGCGCCGGAGTCACCTAGTGCAG,47800 fluorescence intensity (a.u.)
6,TGAAGAGGTGAGTGTTTTAGGGTTTTGGTTGGGGTTTTGACGGAGTCACCTAGTGCAG,14600 fluorescence intensity (a.u.)
7,AATGTTTGGGTTCGAATTTAGTGGGTGGGTTTGGAGTTTGCGGAGTCACCTAGTGCAG,12800 fluorescence intensity (a.u.)
8,CAAACAAAATGGGTTTCTTCTTACGGTTGTGGGCTTTTTCCGGAGTCACCTAGTGCAG,17400 fluorescence intensity (a.u.)
9,GGTTCTGTTCTATATACTCCGACACCATACTGATTAGTCTCGGAGTCACCTAGTGCAG,10900 fluorescence intensity (a.u.)
10,GTTATCAGCTTTTCTTTTTTTTTTGAAATTTCAGATTATTCGGAGTCACCTAGTGCAG,8980 fluorescence intensity (a.u.)
11,TCACCGGGCGGTCACCGGAGGCGGAGGCGGAGGGAGGGGCCGGAGTCACCTAGTGCAG,10200 fluorescence intensity (a.u.)
12,CAAGGCCCGCCCATCCGTCTCCTCACACTCTGGCACACCTCGGAGTCACCTAGTGCAG,8580 fluorescence intensity (a.u.)
13,CATTGACTTTTTTAAACATGTTTGACTGTTCGTCTTATTCCGGAGTCACCTAGTGCAG,11500 fluorescence intensity (a.u.)
14,GCCGGTCTCCTCCCCGCCACCGCCGCCGCCGCCGCCAATGCGGAGTCACCTAGTGCAG,8650 fluorescence intensity (a.u.)
15,CGGTTTTGACGGACGTGGTGCCCACGTGGCTAGTTTGACTCGGAGTCACCTAGTGCAG,8980 fluorescence intensity (a.u.)
16,TCTCTGTCTCACTCTTCCTCTCTCTCACACGCACGGCGAGCGGAGTCACCTAGTGCAG,8380 fluorescence intensity (a.u.)
17,GCTGGGAGGGAGGAGCGGGAGGCGGCGCGGCGCGTGGAGGCGGAGTCACCTAGTGCAG,8580 fluorescence intensity (a.u.)
18,TCCGGTTCGTTATTTTTATTTTTCTCAGGGAAAAAAAATCCGGAGTCACCTAGTGCAG,8060 fluorescence intensity (a.u.)
19,TCGCCGCTTTCCCTTTCTCCCCTGCGCTCTCACGTCAAACCGGAGTCACCTAGTGCAG,8970 fluorescence intensity (a.u.)
20,CCTTCGATTGACCTCCTCATCCTCTTCCCCTGCTTTCTTTCGGAGTCACCTAGTGCAG,9720 fluorescence intensity (a.u.)
21,TGTTGTCGTCGTCCCTCTTCCTTTCCTTTCCTTTCCTTGCCGGAGTCACCTAGTGCAG,8870 fluorescence intensity (a.u.)
22,AGTTTGTTTTTTTTCTGTCCTTGACATGGCCATTTTGTTACGGAGTCACCTAGTGCAG,9920 fluorescence intensity (a.u.)
23,GTTATGTTAGGTCTGGTTTTTTGGCTGTAGCAGCAGCAGTCGGAGTCACCTAGTGCAG,8510 fluorescence intensity (a.u.)
